# Inconclusive results are not listed. A call without a number means that no potency is given here. Values without a mark were called inactive. Active and inactive are the calls of the source. The call rests on the fitted dose curve; in most records, active means well fitted cell-killing curve with a large enough effect; inconclusive means small, poorly fitted or top-dose-only effect, or effect the other way; inactive means flat fitted curve, though single readings scatter.
# Tested on: JEG-3
# Test: Primary qHTS to identify gynecologic anti-cancer compounds using libraries of approved drugs and bioactive compounds (AID 1345084); further: nearly all actives have a fitted effect of over 55% in size
# Details: Gynecologic cancer cell panel viability, ATPlite luminescence, 48 h; series mostly up to 57.5 µM
# Outline: (§1)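 In this quantitative HTS, cell killing is estimated from loss of ATP-dependent luciferase light. Cells see five compound concentrations over a 48 h exposure.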
SMILES,Potency,"activity change, negative = cytotoxicity"
COc1c(C)c2c(c(O)c1C/C=C(\C)CC/C=C(\C)CCC(=O)O)C(=O)OC2,inactive,–
CNC(=O)COC(=O)NCCC1CCN(c2cccc(C)n2)CC1,inactive,–
Cc1nn(C)c(COc2ccc(N3CCN(S(=O)(=O)N(C)C)CC3)cc2)c1-c1cccc2c(CCCOc3cccc4ccccc34)c(C(=O)O)n(CCN3CCOCC3)c12,inactive,–
CCCCS(=O)(=O)Nc1ncnc(OCCOc2ncc(Br)cn2)c1-c1ccc(Br)cc1,inactive,–
C[C@H]1C[C@H]2[C@@H]3CCC4=CC(=O)C=C[C@]4(C)[C@@]3(F)[C@@H](O)C[C@]2(C)[C@@]1(O)C(=O)COP(=O)(O)O,inactive,–
CC(C)(O)c1ccc2c(c1)C(O)CC1C(C)(C(=O)O)CCCC21C (configuration not stated),inactive,–
COc1cc(CCc2ccccc2)c(C(=O)O)c2c1CC(C(C)(C)O)O2 (configuration not stated),inactive,–
CCCCCCc1cccc(NC(=O)[C@H](N)CCP(=O)(O)O)c1,–,8.47% [at 11.6 µM]
CC(C)CC(=O)n1cc(C(N)=O)c(=O)cc1C(O)c1ccccc1 (configuration not stated),inactive,–
CC(C)C(C#N)O[C@@H]1O[C@H](CO[C@@H]2OC[C@](O)(CO)[C@H]2O)[C@@H](O)[C@H](O)[C@H]1O (some centres not stated),inactive,–
COc1ccc(/C=C/C(=O)O[C@H]2[C@@H]3C=CO[C@@H](O[C@@H]4O[C@H](CO)[C@@H](O)[C@H](O)[C@H]4O)[C@@H]3[C@@]3(CO)O[C@@H]23)cc1O,inactive,–
C=C1CC23CC1(O)CCC2C1=CC2OC(=O)C(C)(C2O)C1C3C(=O)O (configuration not stated),inactive,–
COc1cc(/C=C/C(=O)OC[C@H]2O[C@H](O[C@]3(CO)O[C@H](CO)[C@@H](O)[C@@H]3O)[C@H](O)[C@@H](O)[C@@H]2O)cc(OC)c1O,inactive,–
C(#Cc1cccc(CN2CCOCC2)c1)CCN1CCCCC1,inactive,–
COc1cc(C)c(C(=O)O[C@H]2[C@@H](O)[C@H](n3ccc(=O)[nH]c3=O)O[C@@H]2CO)c(OC)c1,inactive,–
C[C@@]12C[C@]3(O)O[C@H](O1)[C@]1(COC(=O)c4ccccc4)[C@H]3C[C@@]12O[C@@H]1O[C@H](COC(=O)c2ccccc2)[C@@H](O)[C@H](O)[C@H]1O,inactive,–
C[C@@H]1O[C@@H](O[C@H]2[C@H](O)[C@@H](C(=O)O)O[C@@H](O[C@H]3CC[C@@]4(C)C(CC[C@]5(C)C4CC=C4C6CC(C)(C)CC[C@]6(C(=O)O)CC[C@]45C)C3(C)C)[C@@H]2O[C@@H]2O[C@H](CO)[C@@H](O)[C@H](O)[C@H]2O)[C@H](O)[C@H](O)[C@H]1O (some centres not stated),–,-1.5% [at 11.6 µM]
CC(=O)N1CCN(NC(=O)c2ccc(F)cc2)CC1,inactive,–

# Tested on: OV90
# Test: as above
# Details: Gynecologic cancer cell panel viability, ATPlite luminescence, 48 h; series mostly up to 57.5 µM
# Outline: as §1
SMILES,Potency,"activity change, negative = cytotoxicity"
C[C@]12CCC[C@](C)(C(=O)O)C1CCC13C=C(CO)C(CCC12)C3 (some centres not stated),inactive,–
O=C(c1ccc(C#Cc2cccc(F)c2)cn1)N1CC2CC2C1 (configuration not stated),inactive,–
C[C@H]1[C@H](C)CC[C@]2(C(=O)O)CC[C@]3(C)C(=CC[C@@H]4[C@@]5(C)C[C@@H](O)[C@H](O)[C@@](C)(CO)[C@@H]5CC[C@]43C)[C@H]12,inactive,–
C/C=C/C=C/C(CC(=O)O)Nc1ccc(C=O)cc1 (configuration not stated),inactive,–
C[C@@H]1O[C@@H](O[C@H]2[C@H](OC(=O)[C@]34CCC(C)(C)C[C@H]3C3=CCC5[C@@]6(C)C[C@H](O)[C@H](O[C@@H]7O[C@H](CO)[C@@H](O[C@@H]8O[C@H](CO)[C@@H](O)[C@H](O)[C@H]8O)[C@H](O)[C@H]7O)[C@@](C)(CO)C6[C@H](O)C[C@@]5(C)[C@]3(C)C[C@H]4O)OC[C@H](O)[C@@H]2O)[C@H](O)[C@H](O)[C@H]1O[C@@H]1OC[C@@H](O)[C@H](O[C@@H]2OC[C@](O)(CO)[C@H]2O)[C@H]1O (some centres not stated),–,4.05% [at 6.55 µM]
CC(C)(O)c1ccc2c(c1)C(=O)CC1[C@](C)(CO)CCC[C@]21C (some centres not stated),inactive,–
CC(=O)C1CCC2(C)C3=C(CCC12C)C1(C)CCC(=O)C(C)(C)C1CC3 (configuration not stated),inactive,–
C[C@@H]1C/C=C/C=C\C=C\C=C\[C@H](O[C@@H]2O[C@H](C)[C@@H](O)[C@H](N)[C@@H]2O)C[C@@H]2O[C@](O)(C[C@@H](O)C[C@H]3O[C@@H]3/C=C/C(=O)O1)C[C@H](O)[C@H]2C(=O)O,inactive,–
COC(=O)C[C@@H]1C(C(=O)O)=CO[C@@H](O[C@@H]2O[C@H](CO)[C@@H](O)[C@H](O)[C@H]2O)/C1=C\COC(=O)/C=C\c1ccccc1,inactive,–
CC1CCC2C(C(=O)O)=CC3C(O)C(C)(C)CC123 (configuration not stated),inactive,–
CC(C)(O)/C=C1/C(=O)C(C)(C)C(=O)C(C)(C)C1(O)O[C@@H]1O[C@H](COC(=O)c2cc(O)c(O)c(O)c2)[C@@H](O)[C@H](O)[C@H]1O (some centres not stated),inactive,–
Cc1cc(O)c(C(C)C)cc1O[C@@H]1O[C@H](CO)[C@@H](O)[C@H](O)[C@H]1O,inactive,–
O=C1CC(c2ccc([N+](=O)[O-])cc2)=NN1c1ccccc1,inactive,–
C=C1[C@H]2[C@H](O[C@@H]3O[C@H](COC(=O)/C=C/c4cc(OC)c(O)c(OC)c4)[C@@H](O)[C@H](O)[C@H]3O)OC=C(C(=O)O)[C@H]2C[C@@H]1O,inactive,–
C/C=C(\C)C(=O)OC[C@H]1O[C@H](O[C@H]2O[C@H](CO)[C@@H](OC(=O)/C(C)=C/C)[C@H](O)[C@H]2O[C@@H]2O[C@H](CO)[C@@H](O)[C@H](O)[C@H]2O)[C@H](O[C@@H]2O[C@H](CO)[C@@H](O)[C@H](O)[C@H]2O)[C@@H](O)[C@@H]1O,–,8.14% [at 11.6 µM]
CN1CC[C@@H](NC(=O)Nc2ccc(C#N)cc2)C[C@@H]1c1nc2ccccc2[nH]1,inactive,–
O=C(O)c1cc(O[C@@H]2O[C@H](CO[C@@H]3OC[C@@H](O)[C@H](O)[C@H]3O)[C@@H](O)[C@H](O)[C@H]2O)c2ccccc2c1O,inactive,–
O=c1ccn(C2OC(CO)C(O)C2O)c(=O)[nH]1 (configuration not stated),inactive,–
Clc1ccc(CN[C@H]2CCN(c3ncc(Br)cn3)C2)c(Cl)c1,inactive,–
C=C1C(=O)OC2/C=C(\C)CC/C=C(\C(=O)O)CC/C=C(\C)CCC12 (configuration not stated),inactive,–

SMILES,Potency,"activity change, negative = cytotoxicity"
C=CC1(C)C=C2C(=O)CC3C(C)(C)CCCC3(C(=O)O)C2(O)CC1 (configuration not stated),inactive,–
COc1c(C)c2c(c(O)c1C/C=C(\C)CC/C=C(\C)CCC(=O)O)C(=O)OC2,inactive,–
CNC(=O)COC(=O)NCCC1CCN(c2cccc(C)n2)CC1,inactive,–
Cc1nn(C)c(COc2ccc(N3CCN(S(=O)(=O)N(C)C)CC3)cc2)c1-c1cccc2c(CCCOc3cccc4ccccc34)c(C(=O)O)n(CCN3CCOCC3)c12,inactive,–
CCCCS(=O)(=O)Nc1ncnc(OCCOc2ncc(Br)cn2)c1-c1ccc(Br)cc1,inactive,–
C[C@H]1C[C@H]2[C@@H]3CCC4=CC(=O)C=C[C@]4(C)[C@@]3(F)[C@@H](O)C[C@]2(C)[C@@]1(O)C(=O)COP(=O)(O)O,inactive,–
CC(C)(O)c1ccc2c(c1)C(O)CC1C(C)(C(=O)O)CCCC21C (configuration not stated),inactive,–
COc1cc(CCc2ccccc2)c(C(=O)O)c2c1CC(C(C)(C)O)O2 (configuration not stated),inactive,–
CCCCCCc1cccc(NC(=O)[C@H](N)CCP(=O)(O)O)c1,–,3.38% [at 11.6 µM]
CC(C)CC(=O)n1cc(C(N)=O)c(=O)cc1C(O)c1ccccc1 (configuration not stated),inactive,–
CC(C)C(C#N)O[C@@H]1O[C@H](CO[C@@H]2OC[C@](O)(CO)[C@H]2O)[C@@H](O)[C@H](O)[C@H]1O (some centres not stated),inactive,–
COc1ccc(/C=C/C(=O)O[C@H]2[C@@H]3C=CO[C@@H](O[C@@H]4O[C@H](CO)[C@@H](O)[C@H](O)[C@H]4O)[C@@H]3[C@@]3(CO)O[C@@H]23)cc1O,inactive,–
C=C1CC23CC1(O)CCC2C1=CC2OC(=O)C(C)(C2O)C1C3C(=O)O (configuration not stated),inactive,–
COc1cc(/C=C/C(=O)OC[C@H]2O[C@H](O[C@]3(CO)O[C@H](CO)[C@@H](O)[C@@H]3O)[C@H](O)[C@@H](O)[C@@H]2O)cc(OC)c1O,inactive,–
C(#Cc1cccc(CN2CCOCC2)c1)CCN1CCCCC1,inactive,–
COc1cc(C)c(C(=O)O[C@H]2[C@@H](O)[C@H](n3ccc(=O)[nH]c3=O)O[C@@H]2CO)c(OC)c1,inactive,–
C[C@@]12C[C@]3(O)O[C@H](O1)[C@]1(COC(=O)c4ccccc4)[C@H]3C[C@@]12O[C@@H]1O[C@H](COC(=O)c2ccccc2)[C@@H](O)[C@H](O)[C@H]1O,inactive,–
C[C@@H]1O[C@@H](O[C@H]2[C@H](O)[C@@H](C(=O)O)O[C@@H](O[C@H]3CC[C@@]4(C)C(CC[C@]5(C)C4CC=C4C6CC(C)(C)CC[C@]6(C(=O)O)CC[C@]45C)C3(C)C)[C@@H]2O[C@@H]2O[C@H](CO)[C@@H](O)[C@H](O)[C@H]2O)[C@H](O)[C@H](O)[C@H]1O (some centres not stated),–,-2.55% [at 11.6 µM]
CC(=O)N1CCN(NC(=O)c2ccc(F)cc2)CC1,inactive,–
